Reference: PubChem BioAssay (Tox21)
Results filed as inconclusive are left out. Where a call stands in place of a potency, no number is given. Active and inactive are the calls of the source. Unless noted, calls come from the whole dose curve.

Experiments:
[1] = Nuclear factor erythroid 2-related factor 2/antioxidant responsive element (Nrf2/ARE) small molecule agonists: luciferase reporter gene qHTS assay in human keratinocytes (AID 1919969); note: nearly all actives have a fitted effect of over 35% in size; note: potency is the fitted concentration of half-maximal effect
[2] = molecular target: Gonadotropin-releasing hormone receptor (Homo sapiens) (UniProt P30968); assay: Human gonadotropin-releasing hormone receptor (GnRHR) small molecule agonists, calcium flux assay in GnRHR-HEK293 cells (AID 1920063); note: nearly all actives have a fitted effect of over 35% in size
Gonadotropin-releasing hormone receptor (Homo sapiens), sequence (P30968 whole entry, looked up): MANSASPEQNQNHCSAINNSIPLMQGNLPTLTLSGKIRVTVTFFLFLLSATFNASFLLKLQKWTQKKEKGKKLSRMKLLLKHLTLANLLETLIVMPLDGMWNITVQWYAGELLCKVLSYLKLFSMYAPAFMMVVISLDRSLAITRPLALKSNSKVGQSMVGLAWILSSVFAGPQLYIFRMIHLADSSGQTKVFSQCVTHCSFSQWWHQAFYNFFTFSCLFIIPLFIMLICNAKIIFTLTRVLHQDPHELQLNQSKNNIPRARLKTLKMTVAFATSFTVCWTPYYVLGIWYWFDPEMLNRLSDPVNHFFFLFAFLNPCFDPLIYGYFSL
How it was run: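 We seeded human GnRHR-expressing HEK293 cells for 18 hours, loaded them with calcium dye for an hour at 37 C, added test compounds, and recorded fluorescence intensity kinetically for three minutes.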

[3] = molecular target: KiSS-1 receptor (Homo sapiens) (UniProt Q969F8); assay: Human kisspeptin (KISS1R) small molecule agonists, calcium flux assay in KISS1R-HEK293 cells (AID 1920064; active = well fitted activation curve with a large enough effect in the repeat runs)
KiSS-1 receptor (Homo sapiens), sequence (Q969F8 whole entry, looked up): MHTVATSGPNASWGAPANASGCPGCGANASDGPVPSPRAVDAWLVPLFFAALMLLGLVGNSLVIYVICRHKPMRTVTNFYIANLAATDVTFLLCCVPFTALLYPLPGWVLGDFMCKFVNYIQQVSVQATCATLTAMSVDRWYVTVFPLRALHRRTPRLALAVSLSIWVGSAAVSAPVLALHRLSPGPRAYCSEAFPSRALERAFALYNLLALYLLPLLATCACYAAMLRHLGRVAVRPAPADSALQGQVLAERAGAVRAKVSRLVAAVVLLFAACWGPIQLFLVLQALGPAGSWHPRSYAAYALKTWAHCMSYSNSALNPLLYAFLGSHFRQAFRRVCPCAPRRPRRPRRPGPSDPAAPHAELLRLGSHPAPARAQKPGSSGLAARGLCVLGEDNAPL
How it was run: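 Kinetic calcium assay, 1 s sampling over 3 min at Ex/Em 480/540, in HEK293 cells engineered with human KISS1R; compounds delivered in DMSO after 1 h dye loading.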

[4] = G protein-coupled receptor (GPCR) small molecule agonists, calcium flux assay: HEK293 wild type cell line counter screen (AID 1920065)
How it was run: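 Calcium-sensitive dye, loaded 1 h at 37 C into cells cultured 18 h, reports compound-evoked calcium release as fluorescence (Ex/Em 480/540), measured over 3 min. Agonist mode; 15-point titrations, triplicate.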

[5] = p53 small molecule agonists, cell-based qHTS assay with human liver microsomes: qHTS cell viability counter screen (AID 1963579); note: nearly all actives have a fitted effect of over 45% in size
How it was run: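 Metabolic activation used human liver microsomes and NADPH, both 0.5 mg/mL final, over 16 hours at 37 C on p53RE-bla cells (4,000/well). Cytotoxicity measured by CellTiter-Glo luminescence, 30 min at room temperature.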

[6] = p53 small molecule agonists, cell-based qHTS assay with rat liver microsomes: qHTS cell viability counter screen (AID 1963580); note: nearly all actives have a fitted effect of over 45% in size
How it was run: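 In HCT-116 cells carrying a p53 response element-bla reporter, compounds were metabolically activated in situ by rat liver microsomes with NADPH over 16 h. Cell ATP content then served as the cytotoxicity measure.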

[7] = p53 small molecule agonists, cell-based qHTS assay: qHTS cell viability counter screen (AID 1963581); note: nearly all actives have a fitted effect of over 45% in size
How it was run: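 Following 5 h attachment, HCT-116 p53RE-bla cells took up compound for 16 h at 37 C; the reporter was read with B/G FRET substrate (2 h RT), and viability then via CellTiter-Glo ATP luminescence.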

[8] = p53 small molecule agonists, cell-based qHTS assay (AID 1963582; active = well fitted activation curve with a large enough effect in the signal ratio in the repeat runs, not every such curve was filed as active; the % refers to the signal ratio)
How it was run: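 In this cell-based concentration-response screen, a p53 response element drives beta-lactamase; cells received DMSO-borne compounds after 5 h culture and were incubated a further 16 h before FRET substrate development.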

[9] = molecular target: 5-hydroxytryptamine receptor 2A (Homo sapiens) (UniProt P28223); assay: 5-hydroxytryptamine receptor 2A (HTR2A) small molecule antagonists, cell-based qHTS assay (AID 1963586); note: nearly all actives have a fitted effect of over 45% in size
5-hydroxytryptamine receptor 2A (Homo sapiens), sequence (P28223 whole entry, looked up): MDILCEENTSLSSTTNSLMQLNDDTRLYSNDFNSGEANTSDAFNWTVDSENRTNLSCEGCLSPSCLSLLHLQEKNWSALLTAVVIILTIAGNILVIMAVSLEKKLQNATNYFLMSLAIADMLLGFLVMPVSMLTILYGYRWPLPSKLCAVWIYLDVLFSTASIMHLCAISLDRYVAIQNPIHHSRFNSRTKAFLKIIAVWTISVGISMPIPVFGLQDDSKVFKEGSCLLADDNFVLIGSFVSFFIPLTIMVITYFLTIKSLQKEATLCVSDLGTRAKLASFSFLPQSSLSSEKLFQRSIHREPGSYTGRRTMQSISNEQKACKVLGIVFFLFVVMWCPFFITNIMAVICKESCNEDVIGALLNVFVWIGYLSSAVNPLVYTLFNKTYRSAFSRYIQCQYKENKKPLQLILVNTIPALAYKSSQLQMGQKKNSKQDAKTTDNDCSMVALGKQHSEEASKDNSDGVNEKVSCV
How it was run: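 Antagonist-mode intracellular calcium assay: DOI (4 nM) added after 5 min compound pre-incubation at room temperature to dye-loaded HTR2A-CHO cells. Fluorescence followed for 3 min, sampled every second.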

[10] = molecular target: 5-hydroxytryptamine receptor 2A (Homo sapiens) (UniProt P28223); assay: 5-hydroxytryptamine receptor 2A (HTR2A) small molecule agonists, cell-based qHTS assay (AID 1963587); note: nearly all actives have a fitted effect of over 30% in size; note: potency is the fitted concentration of half-maximal effect
How it was run: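 HTR2A-CHO cells, plated 18 h at 37 C/5% CO2, dye-loaded 1 h at 37 C; compounds in DMSO added by pin tool (agonist mode). Intracellular calcium flux read as kinetic fluorescence on FDSS over 2 min at 1 s intervals.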

[11] = molecular target: Muscarinic acetylcholine receptor M1 (Homo sapiens) (UniProt P11229); assay: Cholinergic receptor muscarinic 1 (CHRM1) small molecule antagonists, cell-based qHTS assay (AID 1963588); note: nearly all actives have a fitted effect of over 40% in size
Muscarinic acetylcholine receptor M1 (Homo sapiens), sequence (P11229 whole entry, looked up): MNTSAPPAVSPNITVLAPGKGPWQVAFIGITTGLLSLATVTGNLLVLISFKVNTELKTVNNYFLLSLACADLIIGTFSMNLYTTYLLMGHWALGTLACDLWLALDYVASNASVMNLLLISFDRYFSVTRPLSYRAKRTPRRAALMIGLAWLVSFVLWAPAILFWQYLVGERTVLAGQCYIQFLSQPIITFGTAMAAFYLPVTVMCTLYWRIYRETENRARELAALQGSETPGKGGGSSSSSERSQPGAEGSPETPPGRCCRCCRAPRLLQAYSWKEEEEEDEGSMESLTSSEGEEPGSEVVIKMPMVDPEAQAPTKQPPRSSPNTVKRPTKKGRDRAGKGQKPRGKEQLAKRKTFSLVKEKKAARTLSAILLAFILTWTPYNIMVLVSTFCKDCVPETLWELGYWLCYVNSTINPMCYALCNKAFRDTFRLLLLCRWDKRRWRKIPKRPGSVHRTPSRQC
How it was run: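 CHRM1-CHO calcium-flux assay, antagonist mode. Cells were seeded 18 h, dye-loaded 1 h at 37 C and given compound for 5 min at RT, then acetylcholine was added at 50nM. FDSS fluorescence was read 3 min; 15 concentrations, three runs.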

[12] = molecular target: Muscarinic acetylcholine receptor M1 (Homo sapiens) (UniProt P11229); assay: Cholinergic receptor muscarinic 1 (CHRM1) small molecule agonists, cell-based qHTS assay (AID 1963589); note: nearly all actives have a fitted effect of over 35% in size
How it was run: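 Measures agonist-induced intracellular calcium rise. Stable human CHRM1 CHO line, 1 h dye load at 37 C, compounds from DMSO, kinetic fluorescence read.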

[13] = cAMP Responsive Elements (CRE) small molecule agonists, cell-based qHTS assay (AID 1963590)
How it was run: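 A CRE-responsive beta-lactamase reporter in HEK 293T cells was used. Treatment ran 3 h at 37 C; detection used LiveBLAzer B/G FRET substrate for 2 h at room temperature.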

[14] = cAMP Responsive Elements (CRE) small molecule antagonists, cell-based qHTS assay (AID 1963591; active = well fitted inhibition curve with a large enough effect in the signal ratio in the repeat runs, not every such curve was filed as active; the % refers to the signal ratio; note: potency is the fitted concentration of half-maximal effect)
How it was run: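 HEK293T cells carrying a CRE-driven beta-lactamase reporter receive compound and NKH477 (0.25 uM final) for 3 h. Fluorescence from LiveBLAzer B/G FRET substrate is read after 2 h at room temperature.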

[15] = molecular target: Beta-2 adrenergic receptor (Homo sapiens) (UniProt P07550); assay: Adrenergic beta2 receptor (ADRB2) small molecule antagonists, cell-based qHTS assay (AID 1963592); note: series mostly up to about 92 µM; nearly all actives have a fitted effect of over 50% in size
Beta-2 adrenergic receptor (Homo sapiens), sequence (P07550 whole entry, looked up): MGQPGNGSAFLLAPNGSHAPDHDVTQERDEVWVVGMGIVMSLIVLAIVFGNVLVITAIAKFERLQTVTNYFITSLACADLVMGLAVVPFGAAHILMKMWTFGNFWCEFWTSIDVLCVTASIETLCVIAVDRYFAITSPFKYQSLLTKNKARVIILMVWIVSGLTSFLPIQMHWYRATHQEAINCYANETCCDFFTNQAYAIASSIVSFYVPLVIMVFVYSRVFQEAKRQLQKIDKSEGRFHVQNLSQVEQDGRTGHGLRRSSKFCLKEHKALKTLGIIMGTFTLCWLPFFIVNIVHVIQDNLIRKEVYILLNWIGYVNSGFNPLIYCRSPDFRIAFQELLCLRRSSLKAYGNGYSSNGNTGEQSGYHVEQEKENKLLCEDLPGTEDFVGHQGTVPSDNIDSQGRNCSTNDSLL
How it was run: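 Cells (CHO, stable ADRB2 overexpression) incubated 18-20hr at 37C; compounds added from DMSO; agonist mix (1nM isoproterenol, 100uM IBMX, 25uM Ro-20-1724) added; 0.5hr RT; d2-cAMP and anti-cAMP-cryptate added; 1hr RT; 665/615 nm read.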

[16] = molecular target: Beta-2 adrenergic receptor (Homo sapiens) (UniProt P07550); assay: Adrenergic beta2 receptor (ADRB2) small molecule agonists, cell-based qHTS assay (AID 1963593);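 note: CHO cells stably overexpressing human ADRB2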
How it was run: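 CHO cells stably over-expressing ADRB2 were plated overnight at 37C, then dosed with compounds plus a stimulation mix containing 100uM IBMX and 25uM Ro-20-1724 for 0.5hr at room temperature. cAMP was measured by HTRF competition, 1hr.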

[17] = molecular target: D(2) dopamine receptor (Homo sapiens) (UniProt P14416); assay: Dopamine D2 receptor (DRD2) small molecule agonists, cell-based qHTS assay (AID 1963594); note: nearly all actives have a fitted effect of over 35% in size
D(2) dopamine receptor (Homo sapiens), sequence (P14416 whole entry, looked up): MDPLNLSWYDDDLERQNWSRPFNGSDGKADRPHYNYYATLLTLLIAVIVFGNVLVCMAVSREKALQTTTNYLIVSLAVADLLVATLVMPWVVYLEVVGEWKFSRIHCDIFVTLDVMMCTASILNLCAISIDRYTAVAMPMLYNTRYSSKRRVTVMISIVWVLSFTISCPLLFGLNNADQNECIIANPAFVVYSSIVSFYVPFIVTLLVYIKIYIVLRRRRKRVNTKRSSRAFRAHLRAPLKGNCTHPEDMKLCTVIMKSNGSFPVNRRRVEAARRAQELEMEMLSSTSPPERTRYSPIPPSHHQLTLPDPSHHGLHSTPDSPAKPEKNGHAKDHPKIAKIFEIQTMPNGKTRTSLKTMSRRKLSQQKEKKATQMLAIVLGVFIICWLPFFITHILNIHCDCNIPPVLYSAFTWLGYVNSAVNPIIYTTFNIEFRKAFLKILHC
How it was run: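 HEK293 cells stably expressing DRD2 were cultured 24 h at 37 C, then given Ro20-1724 (0.1 mM final) and compounds for 10 min at room temperature. NKH477 (200nM) was then added for 30 min. cAMP was read by HTRF.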

[18] = molecular target: D(2) dopamine receptor (Homo sapiens) (UniProt P14416); assay: Dopamine D2 receptor (DRD2) small molecule antagonists, cell-based qHTS assay (AID 1963595; active = well fitted inhibition curve with a large enough effect in the signal ratio in the repeat runs, with a control signal flat; the % refers to the signal ratio)
How it was run: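 In this cell-based antagonist screen, compounds act for 10 min at room temperature before a 30 min challenge with 12 nM quinpirole and 200 nM NKH477. cAMP is quantified by HTRF competition in DRD2-HEK293 cells containing 0.1 mM Ro20-1724.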

[19] = p53 small molecule agonists, cell-based qHTS assay with human liver microsomes (AID 1963577);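 note: p53 response element beta-lactamase reporter cells with liver microsomes plus NADPH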
How it was run: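 With metabolic activation: human liver microsomes (0.5 mg/mL final) plus NADPH (0.5 mg/mL final) added alongside compounds to p53RE-bla cells; 16 h 37 C exposure; beta-lactamase read by LiveBLAzer fluorescence.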

[20] = p53 small molecule agonists, cell-based qHTS assay with rat liver microsomes (AID 1963578)
How it was run: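 Metabolic activation by rat liver microsomes and NADPH, each 0.5 mg/mL final, added right after compounds to p53RE-bla reporter cells (4,000/well, plated 5 h earlier). 16 h at 37 C, then LiveBLAzer substrate for 2 h at room temperature in the dark; fluorescence read-out.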

SMILES | Potency [1] | Potency [2] | Potency [3] | Potency [4] | Potency [5] | Potency [6] | Potency [7] | Potency [8] | Potency [9] | Potency [10] | Potency [11] | Potency [12] | Potency [13] | Potency [14] | Potency [15] | Potency [16] | Potency [17] | Potency [18] | Potency [19] | Potency [20]
CS/C(C)=N/OC(=O)N(C)SN(C)C(=O)O/N=C(\C)SC | 68.6 µM (active) | inactive | inactive | inactive | inactive | inactive | inactive | inactive | inactive | 43.6 µM (active) | inactive | inactive | inactive | inactive | inactive | inactive | inactive | inactive |  | 
CC(C)CP(=S)(S)CC(C)C | 15.4 µM (active) | inactive | inactive | inactive | inactive | inactive | inactive | inactive | inactive | inactive | inactive | inactive | inactive | inactive | inactive | inactive | inactive | inactive |  | 
CCOP(=O)(Sc1ccccc1)Sc1ccccc1 | 61.1 µM (active) | inactive | inactive | inactive | inactive | inactive | inactive |  | inactive | inactive | inactive | inactive |  | inactive | inactive | inactive | inactive | inactive |  | 
CCOP(=O)(OCC)Oc1nc(Cl)c(Cl)cc1Cl | inactive | inactive | inactive | inactive | inactive | inactive | inactive |  | inactive | inactive | inactive | inactive |  |  |  |  | inactive | inactive |  | 
Cc1cc(C)c(C(=O)P(=O)(c2ccccc2)c2ccccc2)c(C)c1 | inactive | inactive | inactive | inactive |  | inactive |  |  |  | 24.5 µM (active) | inactive | inactive |  |  | inactive |  | inactive | inactive | inactive | 
CCNS(=O)(=O)C(F)(F)C(F)(F)C(F)(F)C(F)(F)C(F)(F)C(F)(F)C(F)(F)C(F)(F)F | 58.5 µM (active) | inactive | inactive | inactive | inactive | inactive | inactive |  | inactive | inactive | inactive | inactive | inactive | inactive | inactive | inactive | inactive | inactive |  | 
CCOC(=O)Cc1ccccc1 | inactive | inactive | inactive | inactive | inactive | inactive | inactive |  | inactive | inactive | inactive | inactive | inactive | inactive | inactive |  | inactive | inactive |  | 
O=C1NC(=O)C(=O)C(=O)N1 | inactive | inactive | inactive | inactive | inactive | inactive | inactive |  | inactive | inactive | inactive | inactive | inactive | inactive | inactive | inactive | inactive | inactive |  | 
CCCCN(CCCC)C(=S)S | 68.6 µM (active) | inactive | inactive | inactive | inactive | inactive | inactive |  | inactive | inactive | inactive | inactive | inactive |  | inactive |  | inactive | inactive |  | 
CC(C)(C)c1cc([N+](=O)[O-])cc(C(C)(C)C)c1O | 34.4 µM (active) | inactive |  |  | inactive | inactive | inactive |  | inactive | inactive |  | inactive |  |  |  | inactive | inactive | inactive | inactive | inactive
c1cc2ccc3cccc4ccc(c1)c2c34 | inactive | inactive | inactive | inactive |  |  |  |  | inactive | inactive | inactive |  |  |  |  |  |  |  |  | 
CC1(C)CC/C(=C/c2ccc(Cl)cc2)C1(O)Cn1cncn1 (centres undefined) | 43 µM (active) | inactive | inactive |  | inactive | inactive |  |  |  |  | inactive |  |  |  |  |  |  | inactive | inactive | inactive
CCCCCCCc1ccc(O)cc1 | 24.3 µM (active) | inactive | inactive | inactive |  | inactive | inactive |  |  | inactive |  |  | inactive | 68.6 µM (active) | inactive | inactive | inactive |  |  | 
NC(=O)CS(=O)C(c1ccccc1)c1ccccc1 (centres undefined) | inactive | inactive | inactive |  |  | inactive | inactive | inactive |  |  |  |  | inactive | inactive | inactive |  | inactive | inactive |  | inactive
O=[N+]([O-])c1cc(C(F)(F)F)cc([N+](=O)[O-])c1Cl | inactive | inactive | inactive | inactive | inactive | inactive |  |  | inactive | inactive | inactive | inactive |  | inactive | inactive |  | inactive | inactive |  | 
